Experimental data published in the supplement of paper PMC12645437, “Orthogonal IMiD-Degron Pairs Induce Selective Protein Degradation in Cells” (ACS Chemical Biology, 2025).
In all, about 8,300 sequences were measured (“log2 fold change of degron read counts, EGFP-low vs EGFP+ sorted cells (limma voom), compound-induced degradation”: median about -1.1, highest 2% from about 3.2 on). This excerpt belongs to a sample that is enriched for the highest values.

T1: CRBN, Q96SW2
T1 chain: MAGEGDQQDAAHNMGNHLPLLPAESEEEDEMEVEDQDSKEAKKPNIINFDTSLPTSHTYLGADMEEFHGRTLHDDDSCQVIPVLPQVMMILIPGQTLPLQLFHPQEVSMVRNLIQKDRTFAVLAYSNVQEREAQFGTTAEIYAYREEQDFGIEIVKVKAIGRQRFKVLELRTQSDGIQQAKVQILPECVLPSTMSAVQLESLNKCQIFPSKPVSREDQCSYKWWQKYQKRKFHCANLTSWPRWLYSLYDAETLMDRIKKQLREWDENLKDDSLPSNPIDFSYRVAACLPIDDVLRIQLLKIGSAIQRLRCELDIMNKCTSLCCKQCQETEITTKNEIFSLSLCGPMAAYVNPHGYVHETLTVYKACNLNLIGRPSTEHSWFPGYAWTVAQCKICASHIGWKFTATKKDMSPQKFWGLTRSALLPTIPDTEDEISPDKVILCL


Biological target: T1, CRBN, Q96SW2
Experiment: log2 fold change of degron read counts, EGFP-low vs EGFP+ sorted cells (limma voom), compound-induced degradation; higher = more compound-induced degradation of the degron-EGFP fusion; degrons are variants of IKZF1/3 zinc finger 2; compound dose not given here
Details: Jurkat, 18 h
[1] = compound: compound 19 (5-tert-butyl-thalidomide)
[2] = compound: compound 22 (5-morpholino-thalidomide)
[3] = compound: compound 33 (diphenyl IMiD analogue)
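Note: pooled lentiviral library of zinc finger degron-EGFP fusions in mCherry-positive Jurkat cells, FACS-sorted after compound exposure, with degron abundance counted by next-generation sequencing.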

Sequence | log2 fold change of degron read counts [1] | log2 fold change of degron read counts [2] | log2 fold change of degron read counts [3] | log2 fold change of degron read counts (compound: thalidomide)
FTCPICGRYFTQKGNLLRHIKL [46F_47T_49P_50I_52G_53R_54Y_55F_67L_, Q9UKT9] | -0.651 | -0.614 | 0.487 | 0.782
LACNQCGFLCTQKGNLLRHIKL [46L_47A_49N_50Q_52G_53F_54L_55C_67L_, Q9UKT9] | -1.52 | -2.34 | -2.08 | -1.99
LFCEICGFKCTQKGNLLRHIKL [46L_47F_49E_50I_52G_53F_54K_55C_67L_, Q9UKT9] | 3.22 | 3.15 | 0.657 | 1.64
LTCEICGFKCTQKGNLLRHIKL [46L_47T_49E_50I_52G_53F_54K_55C_67L_, Q9UKT9] | 0.899 | 1.56 | -0.216 | 2.39
LLCEICGFKCTQKGNLLRHIKL [46L_47L_49E_50I_52G_53F_54K_55C_67L_, Q9UKT9] | 0.0968 | -1.51 | -0.463 | 1.96
LACEICGFKCTQKGNLLRHIKL [46L_47A_49E_50I_52G_53F_54K_55C_67L_, Q9UKT9] | 3.4 | 1.5 | -1.07 | 0.917
LQCEICGFKCTQKGNLLRHIKL [46L_47Q_49E_50I_52G_53F_54K_55C_67L_, Q9UKT9] | 0.755 | 1.87 | 0.3 | 3.27
LDCEICGFKCTQKGNLLRHIKL [46L_47D_49E_50I_52G_53F_54K_55C_67L_, Q9UKT9] | -0.859 | -1.7 | -1.79 | -0.369
LICEICGFKCTQKGNLLRHIKL [46L_47I_49E_50I_52G_53F_54K_55C_67L_, Q9UKT9] | 0.236 | 1.62 | 0.617 | 2.72
LECEICGFKCTQKGNLLRHIKL [46L_47E_49E_50I_52G_53F_54K_55C_67L_, Q9UKT9] | -0.0668 | -1.67 | -0.528 | 2.53
LYCEICGFKCTQKGNLLRHIKL [46L_47Y_49E_50I_52G_53F_54K_55C_67L_, Q9UKT9] | 3.6 | 3.16 | 1.42 | 1.42
LWCEICGFKCTQKGNLLRHIKL [46L_47W_49E_50I_52G_53F_54K_55C_67L_, Q9UKT9] | 3.29 | 3.25 | 1.64 | 1.24
LSCEICGFKCTQKGNLLRHIKL [46L_47S_49E_50I_52G_53F_54K_55C_67L_, Q9UKT9] | 2.27 | 1.7 | -0.728 | 1.09
LCCEICGFKCTQKGNLLRHIKL [46L_47C_49E_50I_52G_53F_54K_55C_67L_, Q9UKT9] | 2 | 1.83 | -0.183 | 2.48
FLCPVCGAHFTQKGNLLRHIKL [46F_47L_49P_50V_52G_53A_54H_55F_67L_, Q9UKT9] | -0.298 | -0.793 | 1.34 | 0.943
LVCEICGFPCTQKGNLLRHIKL [46L_47V_49E_50I_52G_53F_54P_55C_67L_, Q9UKT9] | -1.74 | -0.966 | -1.5 | -0.424
FVCPICGRIFTQKGNLLRHIKL [46F_47V_49P_50I_52G_53R_54I_55F_67L_, Q9UKT9] | -1.17 | -0.629 | 1.04 | 1.32
FQCPICGHTFTQKGNLLRHIKL [46F_47Q_49P_50I_52G_53H_54T_55F_67L_, Q9UKT9] | -2.53 | -2.01 | -1.64 | 0.116
